The whole screen tested about 5,500 compounds, of which about 2,000 (36%) were called active. Inconclusive results (about 18%) are left out. Cut-off read from the data, not from the text of the source: active = normalized growth mostly below about 0.91 (no sharp cut-off); inconclusive = no clear call, values can overlap the other calls; inactive = mostly above about 0.92. The list shows a part of the results.
Test: chemical genetic growth profiling, strain panel (AID 1159580);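 note: tested at 20 µM; growth read once vehicle control cultures reached saturation at 30 °C; 1 = growth at the plate median or of vehicle wells; lower values mean less growth of the strain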
Settings: growth OD

Measured: normalized growth

CC1(C)CC[C@]2(C)CC[C@]3(C)C(=CCC4[C@@]5(C)CC[C@H](O)C(C)(C)C5CC[C@]43C)C2C1 (some centres not stated)
inactive: S. cerevisiae deletion strains, locus YJL187C, strain SWE1, active compounds read low 1 | S. cerevisiae deletion strains, locus YJR066W, strain TOR1, active compounds read low 0.993 | S. cerevisiae deletion strains, locus YKL009W, strain mrt4, active compounds read low 0.988 | S. cerevisiae deletion strains, locus YKL068W, active compounds read low 0.985 | S. cerevisiae deletion strains, locus YKL085W, strain MDH1 (second series), active compounds read low 0.999 | S. cerevisiae deletion strains, locus YKL085W, strain MDH1, active compounds read low 0.999 | S. cerevisiae deletion strains, locus YKL160W, strain elf1, active compounds read low 0.987 | S. cerevisiae deletion strains, locus YKL190W, strain CNB1, active compounds read low 1 | S. cerevisiae deletion strains, locus YKR001C, strain vps1, active compounds read low 0.999 | S. cerevisiae deletion strains, locus YKR026C, strain gcn3, active compounds read low 0.989 | S. cerevisiae deletion strains, locus YKR091W, strain srl3, active compounds read low 0.993 | S. cerevisiae deletion strains, locus YLL001W, strain dnm1, active compounds read low 0.987 | S. cerevisiae deletion strains, locus YLL026W, active compounds read low 0.984 | S. cerevisiae deletion strains, locus YLL041C, strain sdh2, active compounds read low 1.01 | S. cerevisiae deletion strains, locus YLR027C, strain aat2, active compounds read low 0.98 | S. cerevisiae deletion strains, locus YLR039C, strain RIC1, active compounds read low 1.02 | S. cerevisiae deletion strains, locus YLR058C, strain SHM2, active compounds read low 1.01 | S. cerevisiae deletion strains, locus YLR102C, strain apc9, active compounds read low 1.01 | S. cerevisiae deletion strains, locus YLR113W, strain HOG1, active compounds read low 0.977 | S. cerevisiae deletion strains, locus YLR221C, strain rsa3, active compounds read low 0.987 | S. cerevisiae deletion strains, locus YLR258W, strain gsy2, active compounds read low 1.01 | S. cerevisiae deletion strains, locus YLR262C, strain YPT6 (second series), active compounds read low 1.01 | S. cerevisiae deletion strains, locus YLR268W, strain sec22, active compounds read low 1.03 | S. cerevisiae deletion strains, locus YLR320W, strain mms22, active compounds read low 0.994 | S. cerevisiae deletion strains, locus YLR342W, strain FKS1, active compounds read low 0.996 | S. cerevisiae deletion strains, locus YLR357W, strain rsc2, active compounds read low 0.971 | S. cerevisiae deletion strains, locus YLR370C, strain arc18, active compounds read low 0.999 | S. cerevisiae deletion strains, locus YLR371W, strain rom2, active compounds read low 0.973 | S. cerevisiae deletion strains, locus YLR384C, strain iki3, active compounds read low 0.967 | S. cerevisiae deletion strains, locus YLR418C, strain cdc73, active compounds read low 0.994 | S. cerevisiae deletion strains, locus YML016C, strain PPZ1, active compounds read low 1.01 | S. cerevisiae deletion strains, locus YML032C, strain rad52, active compounds read low 0.991 | S. cerevisiae deletion strains, locus YML120C, strain ndi1, active compounds read low 0.979 | S. cerevisiae deletion strains, locus YML124C, strain tub3, active compounds read low 0.984 | S. cerevisiae deletion strains, locus YMR058W, strain fet3, active compounds read low 0.988 | S. cerevisiae deletion strains, locus YMR078C, strain ctf18, active compounds read low 0.994 | S. cerevisiae deletion strains, locus YMR125W, strain sto1, active compounds read low 0.994 | S. cerevisiae deletion strains, locus YMR129W, active compounds read low 0.991 | S. cerevisiae deletion strains, locus YMR205C, strain PFK2, active compounds read low 1.01 | S. cerevisiae deletion strains, locus YMR223W, strain ubp8, active compounds read low 0.992 | S. cerevisiae deletion strains, locus YMR231W, strain pep5, active compounds read low 0.997 | S. cerevisiae deletion strains, locus YMR263W, strain SAP30, active compounds read low 0.979 | S. cerevisiae deletion strains, locus YMR307W, strain GAS1, active compounds read low 1.06 | S. cerevisiae deletion strains, locus YNL067W, strain RPL9B, active compounds read low 0.973 | S. cerevisiae deletion strains, locus YNL071W, strain lat1, active compounds read low 0.997 | S. cerevisiae deletion strains, locus YNL153C, strain GIM3, active compounds read low 0.973 | S. cerevisiae deletion strains, locus YNL183C, strain NPR1, active compounds read low 0.984 | S. cerevisiae deletion strains, locus YNL209W, strain ssb2, active compounds read low 0.975 | S. cerevisiae deletion strains, locus YNL233W, strain BNI4, active compounds read low 1.01 | S. cerevisiae deletion strains, locus YNL248C, strain rpa49, active compounds read low 0.985 | S. cerevisiae deletion strains, locus YNL250W, strain rad50, active compounds read low 0.963 | S. cerevisiae deletion strains, locus YNL271C, strain bni1, active compounds read low 0.978 | S. cerevisiae deletion strains, locus YNL298W, strain CLA4, active compounds read low 0.991 | S. cerevisiae deletion strains, locus YNL307C, strain MCK1, active compounds read low 1 | S. cerevisiae deletion strains, locus YNL322C, strain KRE1 (second series), active compounds read low 0.965 | S. cerevisiae deletion strains, locus YNR049C, strain mso1, active compounds read low 0.987 | S. cerevisiae deletion strains, locus YNR052C, strain pop2, active compounds read low 0.968 | S. cerevisiae deletion strains, locus YOL006C, strain TOP1, active compounds read low 1.14 | S. cerevisiae deletion strains, locus YOL012C, strain htz1 1.39 | S. cerevisiae deletion strains, locus YOL147C, strain pex11, active compounds read low 0.98 | S. cerevisiae deletion strains, locus YOR001W, strain rrp6, active compounds read low 1 | S. cerevisiae deletion strains, locus YOR061W, strain CKA2, active compounds read low 1.01 | S. cerevisiae deletion strains, locus YOR069W, strain VPS5, active compounds read low 1.01 | S. cerevisiae deletion strains, locus YOR070C, strain gyp1, active compounds read low 0.991 | S. cerevisiae deletion strains, locus YOR080W, strain dia2, active compounds read low 0.998 | S. cerevisiae deletion strains, locus YOR083W, strain WHI5, active compounds read low 1 | S. cerevisiae deletion strains, locus YOR106W, strain vam3, active compounds read low 0.993 | S. cerevisiae deletion strains, locus YOR136W, strain idh2, active compounds read low 0.994 | S. cerevisiae deletion strains, locus YOR144C, strain elg1, active compounds read low 0.994 | S. cerevisiae deletion strains, locus YOR184W, strain ser1, active compounds read low 1.02 | S. cerevisiae deletion strains, locus YOR231W, strain MKK1, active compounds read low 1.01 | S. cerevisiae deletion strains, locus YOR265W, strain rbl2, active compounds read low 0.996 | S. cerevisiae deletion strains, locus YOR270C, strain vph1, active compounds read low 1.05 | S. cerevisiae deletion strains, locus YOR290C, strain snf2, active compounds read low 0.989 | S. cerevisiae deletion strains, locus YOR316C, strain cot1, active compounds read low 0.993 | S. cerevisiae deletion strains, locus YPL051W, strain arl3, active compounds read low 1 | S. cerevisiae deletion strains, locus YPL078C, strain atp4, active compounds read low 1.01 | S. cerevisiae deletion strains, locus YPL106C, strain sse1, active compounds read low 0.961 | S. cerevisiae deletion strains, locus YPL240C, strain hsp82, active compounds read low 0.988 | S. cerevisiae deletion strains, locus YPL241C, strain CIN2, active compounds read low 0.992 | S. cerevisiae deletion strains, locus YPL256C, strain CLN2, active compounds read low 1.03 | S. cerevisiae deletion strains, locus YPR119W, strain clb2, active compounds read low 0.984 | S. cerevisiae deletion strains, locus YPR141C, strain kar3, active compounds read low 0.971 | S. cerevisiae deletion strains, locus YPR163C, strain tif3, active compounds read low 1 | S. cerevisiae deletion strains, locus YPR167C, strain met16, active compounds read low 0.982 | S. cerevisiae deletion strains, strain wtn01, active compounds read low 1.01 | S. cerevisiae strains, strain wild type, active compounds read low 1.02

Reference: PubChem BioAssay AID1159580 (chemical genetic matrix, 2015)
